Most compounds without a hit are left out; they make up all but 1% or so of the library.
SNCA expr inh = SNCA gene expression inhibition. HEK-293 SNCA-luciferase knock-in, luminescence, 24 h. Potency, µM (doses to about 57.2 µM), inactives show at the highest dose activity change, negative = inhibition, hits mostly inhibitors. actives 0.17% (n = 140,000). AID 1671194;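 also: potency is read from the fitted curve at half-maximal effect; plate controls were DMSO cells for no effect and cell-free wells for full effect; nearly all actives have a fitted effect of over 45% in size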
SNCA viab count = reduces viability of HEK-293 SNCA reporter cells; HEK-293-SNCA-luc viability, GF-AFC fluorescence, 24 h; Potency, µM (titrated, usually from 57.1 µM), for the others: at the top dose activity change, negative = cytotoxicity, hits mostly cytotoxic; actives 0.12% (n = 150,000);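 also: potency is read from the fitted curve at half-maximal effect; 0% = DMSO-treated cells and -100% = medium-only wells without cells; nearly all actives have a fitted effect of over 30% in size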
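HEK-293-SNCA-luc cells (1500/well) plated 24 h, then exposed 24 h to a dilution series; GF-AFC added 30 min at 37C, fluorescence 405/540 nm; normalised to medium-only and DMSO wells, Hill fit.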
IP6K1 inhibitor = inhibitors of human IP6K1 | Q92551 | IP6K1 kinase, ADP-Glo luminescence, 2 h; stronger effect = lower value | activity change, % (series mostly up to about 58 µM) | actives 0.81% (n = 140,000) | AID 1645851; in the data active = activity change below about -25%
Target sequence (Q92551 whole entry, looked up): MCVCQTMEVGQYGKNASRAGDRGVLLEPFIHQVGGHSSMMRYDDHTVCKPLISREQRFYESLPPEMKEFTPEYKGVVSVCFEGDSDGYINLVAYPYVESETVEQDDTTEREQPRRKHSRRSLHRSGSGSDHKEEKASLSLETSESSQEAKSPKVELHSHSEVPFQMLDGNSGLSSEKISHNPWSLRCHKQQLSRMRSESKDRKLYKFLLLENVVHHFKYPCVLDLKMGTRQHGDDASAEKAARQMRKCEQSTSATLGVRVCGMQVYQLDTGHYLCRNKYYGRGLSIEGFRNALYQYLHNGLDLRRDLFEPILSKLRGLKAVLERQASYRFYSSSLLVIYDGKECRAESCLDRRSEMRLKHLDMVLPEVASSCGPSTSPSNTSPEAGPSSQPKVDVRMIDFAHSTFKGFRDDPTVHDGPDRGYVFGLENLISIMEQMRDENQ
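ADP-Glo luminescence measures ADP made by human IP6K1 during a 2 h RT reaction with ATP/IP6 (mix at 1.3 mM/130 uM); top library doses 57.5 and 19.1 uM final.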
GPT2 inhibitor = inhibitors of human GPT2 alanine aminotransferase. Recombinant GPT2, coupled pyruvate oxidase/HRP Amplex Red fluorescence. Potency, µM (titrated, usually from 57.7 µM), without a hit: at the highest dose activity change, negative = inhibition, usual class: inhibitors. actives 0.25% (n = 100,000). AID 1671188; also: potency is read from the fitted curve at half-maximal effect; nearly all actives have a fitted effect of over 60% in size
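Fluorescence read-out: pyruvate from GPT2 turnover coupled to pyruvate oxidase, HRP and Amplex Red (0.2mM ThPP, 0.2U/mL PO and HRP, 50uM Amplex final). Substrates 250uM a-KG, 2mM L-alanine; enzyme 10ng/uL; 30 min RT.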
IP6K1 conf = confirmation of human IP6K1 inhibitors | actives 13% (n = 1,200) | shares compounds with IP6K1 inhibitor | Potency, µM (highest dose often 49 µM), for the others: at the highest dose activity change, negative = inhibition, usual class: inhibitors | recombinant IP6K1 kinase, ADP-Glo luminescence, 2 h; also: potency is read from the fitted curve at half-maximal effect; nearly all actives have a fitted effect of over 65% in size
* = called active by the depositor; i = inactive; ? = inconclusive; · = no result given; [ ] = remark or other dose. Unless noted, calls follow the shape of the dose curve; as a rule, active = well fitted curve in the direction sought with a large enough effect; inconclusive = small, poorly fitted or top-dose-only effect, or another doubt; inactive = no such curve, though single readings can be large; an effect the other way counts as inactive or inconclusive. Unless noted, % is scaled to controls: 0 for no effect and ±100 for the full control effect.

SMILES | SNCA expr inh | SNCA viab count | IP6K1 inhibitor | GPT2 inhibitor | IP6K1 conf
Cc1ccc(CS(=O)(=O)c2ncc(Cl)c(C(=O)Nc3nc4ccc(C)cc4s3)n2)cc1 | -12.3% | 4.2% | -12.6 | · | ·
Cn1nnnc1SCCNCc1ccc(OCc2ccccc2Cl)cc1 | 56.6% | -7.0% | 6.3 | · | ·
O=C(NC1CC1)c1cc(-c2ccccc2F)cc2c1OCCN2Cc1cccnc1 | 32.3%[87.6 µM] | ? | -25.7* | -4.2%[88.5 µM] | ?
COC(=O)c1cccc(NC2=NS(=O)(=O)c3ccccc32)c1 | 8.0% | -14.6% | -39.5* | · | ?
Cc1ccc(CSc2ncc(Cl)c(C(=O)Oc3ccc(F)cc3)n2)cc1 | -6.7% | -0.7% | -25.2* | · | 13.4%
Cc1nc(-c2ccc(C)c(S(=O)(=O)N3CCC(C(=O)Nc4ccc(Cl)cc4)CC3)c2)no1 | ? | -0.8% | -25.9* | · | 3.6%
CCOC(=O)N1CCN(Cc2nc3cc(NC(=O)c4ccccc4Cl)ccc3n2C(C)C)CC1 | -28.7% | -8.4% | -25.1* | · | -11.9%
COc1ccc(-c2cccc(C(=O)NCc3ccc(C(F)(F)F)cc3)c2)nn1 | · | · | 7.2 | · | ·
COc1ccc(-c2nc(SCC(=O)Nc3cccc(C(C)=O)c3)n[nH]2)cc1 | -1.1% | -23.5% | -33.4* | · | ?
CCc1cccc(NC(=O)C2CCN(S(=O)(=O)c3cccc(-c4noc(C)n4)c3)CC2)c1 | ? | 0.5% | 46.2 | · | ·
CCCCOc1ccc(S(=O)(=O)n2nc(C)c(S(=O)(=O)N3CCC(C)CC3)c2C)cc1 | 4.1% | -1.2% | -26.0* | · | -6.2%
CCOC(=O)c1ccc(NC(=O)CC2C(=O)N(c3ccc(F)cc3)C(=O)N2Cc2ccc(C)cc2)cc1 (configuration not stated) | ? | -18.8% | -29.3* | · | ?
Cc1cnc(Nc2ccc(OCCN3CCCC3)cc2)nc1Nc1cccc(S(=O)(=O)NC(C)(C)C)c1 | 34.9% | ? | -0.5 | i | 25.0%
O=C1c2cccc(O)c2C(=O)c2c(O)cccc21 | 10.3%[25.6 µM] | 8.5%[23.9 µM] | -0.2 | i | ·
O=C(CN1C(=O)COc2ccc(S(=O)(=O)NC3CCCC3)cc21)Nc1ccc(Cl)cc1F | 10.2% | -29.7% | -27.9* | · | 12.7%
Cc1ccc(-c2ccc3nnc(CNC(=O)Cc4cccs4)n3n2)cc1C | 17.5% | 0.2% | 8.5 | 2.5% | 41.4%
Cc1ccc(/C=C/c2nc3ccccc3[nH]2)cc1 | -93.0% | -5.8% | -41.1* | · | 10.3µM*
COc1ccc(-c2cnc3[nH]cc(CC(N)=O)c3c2)cc1OC | 16.1%[87.6 µM] | -7.3%[87.6 µM] | -31.0* | -1.4%[88.5 µM] | ?
OC1CC(c2cc(NCCCn3ccc4ccccc43)ncn2)C1 (configuration not stated) | 10.4% | -5.4% | -34.2* | -19.8%[11.5 µM] | -3.3%
Cc1ccccc1C(=O)n1nc(-c2cccnc2)nc1NCc1ccccc1 | -3.0% | 0.5% | 20.2 | · | ·
COc1ccccc1-c1cnc(Nc2ccc3c(c2)OCCO3)c2c1CCO2 | 128.1%[87.6 µM] | -12.7%[87.6 µM] | -25.7* | -21.6%[88.5 µM] | -17.4%
COc1ccc(F)cc1-c1ccc(CN2CCCCC2C(=O)N2CCc3ccccc3C2)cc1 (configuration not stated) | · | · | -7.2 | · | ·
CCOC(=O)C(Cc1cccc(N2CCN([S+](=O)([O-])c3c(Cl)cccc3Cl)CC2)c1)OC (configuration not stated) | · | · | 9.1 | · | ·
CC(C)(C)c1nc2c3cc[nH]c(=O)c3c3cc(F)ccc3c2[nH]1 | -13.1% | 0.5% | · | 2.4% | -27.9%
Cc1ccc2nc(C(C)NC(=O)c3cnc(-c4ccccn4)[nH]c3=O)[nH]c2c1 (configuration not stated) | -15.7% | -12.4% | -35.8* | ? | ?
SMILES | SNCA expr inh | SNCA viab count | IP6K1 inhibitor | GPT2 inhibitor | IP6K1 conf
COc1ccc(S(=O)(=O)c2cnc(SCC(=O)Nc3cc(F)ccc3C)[nH]c2=O)cc1Cl | 12.7% | 3.9% | 7.9 | · | ·
CC(=O)c1ccc(N2CCN(S(=O)(=O)c3cc(-c4noc(C)n4)ccc3C)CC2)cc1 | -20.9% | 5.2% | 4.6 | · | ·
COc1ccc(-c2nc3c(c(SCc4cc(C)ccc4C)n2)Cc2c(CO)cnc(C)c2O3)cc1 | -0.8% | 7.9% | -0.7 | · | ·
O=C1C(SCCO)=C(SCCO)C(=O)c2ccccc21 | ? | 1.0% | · | ? | 10.3µM*
Cc1ccc(CS(=O)(=O)c2ncc(Cl)c(C(=O)Nc3nc4ccc(F)cc4s3)n2)cc1 | ? | 8.9% | -28.5* | · | -15.3%
CCc1nc2nc(C)cc(Nc3cc(C)ccc3C)n2n1 | -27.4% | -5.1% | -11.0 | · | ·
Cc1cccc(N(C)C(=O)Cn2c(-c3cccc(Cl)c3)nc(C)c(CCO)c2=O)c1 | -18.9% | -18.1% | 5.2 | -15.4% | ·
c1ccc(CN2CCNc3cnc(Nc4ccc(N5CCOCC5)cc4)cc3C2)cc1 | ? | ? | -9.0 | ? | ·
Cc1[nH]c(/C=C2\C(=O)Nc3ccc(S(=O)(=O)N(C)c4cccc(Cl)c4)cc32)c(C)c1C(=O)N1CCN(C)CC1 | · | -29.7% | 15.3 | i | ·
COc1ccccc1-c1cccc(CN2CCCC(C(=O)N3CCCCC3)C2)c1 (configuration not stated) | -6.4% | -13.8% | -6.8 | i | ·
O=C(NCc1ccc(Cl)cc1)c1ccc2nnc(-c3ccc(Cl)cc3Cl)n2c1 | -12.2% | 4.9% | 2.0 | 0.4% | ·
Cc1noc(C)c1-c1cc2c(cc(-c3ccccc3)n2C)c(-c2ccnn2C)n1 | 17.3%[87.6 µM] | -16.6%[87.6 µM] | -45.2* | -5.9%[88.5 µM] | ?
O=c1ncn(CC2CC2)c2ccc(-c3ccoc3)nc12 | 1.7%[87.6 µM] | -4.7%[87.6 µM] | -32.4* | 2.6%[88.5 µM] | -4.4%[92.2 µM]
COc1ccc(-n2cc(-c3ccccc3)c3c(NC4CCCCC4)ncnc32)cc1 | 32.2% | 22.6% | -25.1* | · | ?
CC(=O)NC(C)c1nc2ccccc2n1Cc1ccccc1Cl (configuration not stated) | 0.4% | 2.4% | -26.3* | · | 13.2%
CCCOc1ccc(C2C(=O)N(C3CCCCC3)CC(=O)N2CCC2=CCCCC2)cc1OC (configuration not stated) | 27.8% | -4.0% | 46.0 | · | ·
Cc1ccc(CNc2nc(-c3ccccc3C(F)(F)F)nc3ccccc23)s1 | · | · | · | · | -6.7%
O=C(C1CCN(Cc2ccccc2-c2ccccc2F)CC1)N1CCN(Cc2ccccc2)CC1 | · | · | 12.2 | · | ·
COc1ccc(-c2nc3cc(C)ccn3c2NC(=O)c2ccc(F)cc2)cc1 | 24.0% | ? | -31.5* | · | ?
COc1cccc(-c2ccc(CN3CCCC(NC(=O)c4ccncc4)C3)cc2)c1 (configuration not stated) | 5.7% | -8.1% | -3.5 | 2.6% | ·
CC(C)[C@H](CO)Nc1nc(Nc2ccc(C(=O)O)c(Cl)c2)c2ncn(C(C)C)c2n1 | ? | 24.9%[23.9 µM] | -13.8 | i | -5.6%[18.9 µM]
c1cc(Nc2cc(C3CC3)[nH]n2)nc(Nc2ccc3nc[nH]c3c2)n1 | · | -35.9% | -26.6* | i | ?
CC(C)CNC(=O)c1cc(-c2ccc(F)cc2)nc2c1cnn2C | 13.1%[87.6 µM] | -7.2%[87.6 µM] | 9.4 | i | ·
COc1ccc(-c2cc(C(=O)NC3CCCCC3)c3cnn(C)c3n2)cc1 | -15.8% | -0.5% | 0.1 | i | ·
CCCC(=O)Nc1ccc2c(c1)nc(CN1CCN(C(=O)OCC)CC1)n2C(C)C | ? | -1.6% | -27.7* | · | 34.9%
O=C(Oc1ccccc1F)c1nc(SCc2ccc(F)cc2)ncc1Cl | 18.7% | 7.1% | -37.9* | · | -1.2%
